TRHR PAM: qHTS for Small Molecule Agonists and Allosteric Enhancers of Human TRH Receptor: Primary Screen for Enhancers; Thyrotropin-releasing hormone receptor (Homo sapiens), P34981; TRHR cells, fluo-8 calcium fluorescence, EC20 TRH enhancement; enhancement, % at 2 µM; 360,000 tested, 0.66% active; in the data active = enhancement above about 30%; note: 0% is about no effect
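TRHR-expressing cells loaded with fluo-8 calcium dye were read kinetically (ex 480/em 530) during compound addition, then stimulated with an EC20 of TRH (10 nM final). Enhancement of the Gq-mediated intracellular calcium response was scored.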
D1 potentiator: Potentiators of Human D1 Dopamine Receptor: qHTS. D(1A) dopamine receptor (Homo sapiens), P21728. 360,000 tested, 0.036% active. potentiation, % at 10 µM. AID 504651, 2011. HEK293 TREx D1 cells, calcium flux, dopamine EC20 potentiation; in the data active = potentiation above about 30%; note: 0% is about no effect
Target sequence (P21728 whole entry, looked up): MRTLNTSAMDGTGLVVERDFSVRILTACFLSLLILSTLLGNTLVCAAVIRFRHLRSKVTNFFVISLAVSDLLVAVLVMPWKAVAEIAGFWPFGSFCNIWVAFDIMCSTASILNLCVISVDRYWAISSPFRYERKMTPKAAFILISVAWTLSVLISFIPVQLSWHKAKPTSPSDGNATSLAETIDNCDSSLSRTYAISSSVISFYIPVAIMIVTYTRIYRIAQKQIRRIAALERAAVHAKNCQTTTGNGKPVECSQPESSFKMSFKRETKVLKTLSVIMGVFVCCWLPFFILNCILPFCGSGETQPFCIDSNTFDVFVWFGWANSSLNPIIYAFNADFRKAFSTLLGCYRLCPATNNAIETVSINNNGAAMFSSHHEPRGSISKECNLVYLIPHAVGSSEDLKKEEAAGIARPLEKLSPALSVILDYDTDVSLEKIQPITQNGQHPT
TRHR ag: qHTS for Small Molecule Agonists and Allosteric Enhancers of Human TRH Receptor: Primary Screen for Agonists. TRHR cells, calcium flux fluo-8, FDSS agonist mode. activation, % at 2 µM. 360,000 tested, 0.18% active. Thyrotropin-releasing hormone receptor (Homo sapiens), P34981; note: 0% is about no effect
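Read-out: compound-evoked intracellular calcium rise in TRHR cells, fluo-8 dye, kinetic FDSS fluorescence at 1 s/cycle following a 10-cycle baseline. Cells cultured overnight before dye loading (30 min–1.5 h, RT).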
D1 agonist: Allosteric Agonists of the Human D1 Dopamine Receptor: qHTS; D(1A) dopamine receptor (Homo sapiens), P21728; HEK293 T-REx D1 cells, calcium flux, agonist mode; activation, % at 2 µM; 360,000 tested, 1% active; note: 0% is about no effect
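Agonism was scored from calcium flux recorded over 180 s (1 read/s) after pintool compound addition, following a 10-cycle baseline. Cells were inducible force-coupled HEK293 TREx D1, plated overnight at 30 C and loaded with no-wash calcium dye.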
D1 antagonist: Antagonist of Human D 1 Dopamine Receptor: qHTS; activity change, negative = inhibition, % at 10 µM; 360,000 tested, 3.2% active; AID 504652, 2011; D(1A) dopamine receptor (Homo sapiens), P21728; HEK293 TREx D1 cells, calcium flux, dopamine EC80; stronger effect = lower value; in the data active = activity change below about -30%; note: % is set by controls: 0 for no effect and ±100 for the full control effect
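Tetracycline-induced HEK293 T-REx cells with force-coupled D1 receptor were loaded with a no-wash calcium dye. Compound was added after a 10 s baseline and read kinetically for 180 s; EC80 dopamine was then added and calcium flux followed another 180 s.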
* marks the source's active call; other numbers are inactive results; . = not tested or not shown; ! = not confirmed by another sample. Rows were chosen to be rich in hits. Some 4.7% of all compounds tested hit in one or more screens of this group. Cut-off read from the data, not from the text of the source, unless noted: active = activation above about 30%; inactive = the rest.

SMILES	TRHR PAM	D1 potentiator	TRHR ag	D1 agonist	D1 antagonist
COC(=O)c1scc(S(=O)(=O)c2ccccc2)c1N	6	1	0	5	5
O=C(Nc1ccncc1NC(=O)c1cccc([N+](=O)[O-])c1)c1cccc([N+](=O)[O-])c1	7	-2	0	0	-8
COC(=O)Cc1ccc(NC(=S)NCCC(C)C)cc1	0	-2	0	11	-28
CC1=C(C(=O)OC2CCCC2)C(c2ccc(F)cc2F)CC(=O)N1 (configuration not stated)	-2	-3	-1	19	-33*
Cc1ccc(C)c(NC(=O)CN2CCCN(Cc3cccc(Cl)c3)S2(=O)=O)c1	1	-2	0	6	-79*
O=C(/C=C/c1cccs1)N1CCN(Cc2ccc3c(c2)OCO3)CC1	1	-4	0	1	1
CC1C(=O)N2CCCc3cc(S(=O)(=O)Nc4ccccc4F)cc1c32 (configuration not stated)	5	-1	0	5	6
Cc1cc2c(s1)c1cnn(Cc3ccccc3Cl)c(=O)c1n2C	-2	-2	1	1	14
CCC(=O)NC(c1ccco1)c1cc([N+](=O)[O-])c2cccnc2c1O (configuration not stated)	-1	0	1	2	-22
COc1ccc(S(=O)(=O)n2nc(-c3ccco3)nc2NCc2ccc(C(C)C)cc2)cc1	-6	-1	2	7	6
COc1cc(/C=C2/SC(=S)N(Cc3ccccc3)C2=O)cc(Cl)c1O	92*	3	159*	474*	-25
O=C(N/N=C\C=C\c1ccc2c(c1)OCO2)c1cccnc1	-2	-7	0	2	-39*
O=C(Cc1ccccc1)NCCN1CCCC1	0	-11	0	4	-39*
O=C(c1nc2ccccn2c1CNCCCn1ncc2ccccc21)N1CCOCC1	1	-3	0	0	-42*
CCCCOc1ccc(C(=O)N2CCC(c3nc4ccccc4o3)CC2)cc1	-2	0	0	0	-26
COc1ccc(NC(=O)N2CCN3CCCCC3C2)cc1OC (configuration not stated)	0	1	1	2	1
Cc1noc2ncnc(N3CCN(c4cccc(Cl)c4)CC3)c12	-3	1	0	4	-34*
Cc1nn(CCc2nn[nH]n2)c2nc(-c3ccc(C4CCCCC4)cc3)cc(C(F)(F)F)c12	-6	-6	-1	9	-46*
Cc1c(NS(=O)(=O)c2cccc([N+](=O)[O-])c2)c(=O)n(-c2ccccc2)n1C	3	-3	0	0	2
COc1ccc(C2(c3ccc(OC)cc3)NC(=O)N(CC(=O)Nc3ccc(OC(F)F)cc3)C2=O)cc1	-2	-6	3	12	9
CC(=O)N1c2ccc(S(=O)(=O)N3CCCC(C(=O)NCc4ccccc4Cl)C3)cc2CC1C (configuration not stated)	6	-4	0	1	-11
O=C(Nc1ccccc1N1CCOCC1)c1cccnc1	-3	-11	0	1	-79*
Nc1nc(CN2CCN(Cc3ccc4c(c3)OCO4)CC2)nc(Nc2ccccc2)n1	10	-10	-1	2	-47*
COc1ccc(CNC(=O)CCc2nc(-c3ccc(C)cc3)no2)c(OC)c1	-6	-5	-1	-1	-6
Cc1ccccc1NC(=O)Nc1nnc(N2CCCCCC2)s1	1	3	0	-2	6
SMILES	TRHR PAM	D1 potentiator	TRHR ag	D1 agonist	D1 antagonist
Cc1ccc2c(c1)-c1c(cnn1CC(=O)N1CCN(c3cccc(C(F)(F)F)c3)CC1)CO2	-13	18	0	1	49
COc1cc2c(cc1OC)C(COc1ccc3c(C)cc(=O)oc3c1)N(C(=O)Cc1ccc(F)cc1)CC2 (configuration not stated)	6	-1	0	1	-5
Cc1cc(C)cc(NC(=O)CSc2nc(-c3ccccc3)c3cc(F)ccc3n2)c1	2	6	1	1	11
COc1ccc(NC(=O)Nc2ccc(F)cc2)cn1	2	-2	1	16	-18
N#Cc1nc(-c2ccccc2F)oc1NC1CCCCC1	7	.	-1	1	-34*
O=C1c2ccccc2-c2onc3c(Br)cc(NC4CCCCC4)c1c23	0	-3	6	39*	-2
CCOc1cccc2cc(-c3nc(-c4ccccc4C)no3)c(=O)oc12	-3	-4	0	2	-15
COCCNC(=O)c1ccc(-n2c(-c3ccccc3)cc3c2CCCCC3)cc1	0	-5	0	39*	-18
O=C(C1CCN(CCCc2ccccc2)CC1)N(CCc1ccccc1)Cc1ccccc1	0	-2	0	26	-45*
COc1ccccc1CNc1nc(-c2cc(C)n(C)c2C)cs1	-6	1	1	4	-46*
COc1ccccc1NC(=O)CN1CCC(n2nnc3cc(F)ccc32)CC1	-3	-9	-1	1	-46*
CN1CCCC(CC2Oc3ccccc3Sc3ccccc32)C1 (configuration not stated)	8	-12	2	49*	-74*
CN1CCN(CCCNC(=O)c2cnn(-c3ccccc3)c2C2CCN(C(=O)OC(C)(C)C)CC2)CC1	-6	2	-1	0	1
CCn1cc(C(=O)NCc2ccccc2)c(=O)c2cc(S(=O)(=O)N3CCOCC3)ccc21	-9	1	0	1	0
N/C(=N\N=C\c1ccc([N+](=O)[O-])cc1)c1nonc1N	-2	-20	0	3	-43*
COc1ccc(-[n+]2c(C)cc(/C=C3\Sc4ccccc4N3C)cc2C)cc1	66*	6	73*	78*	27
Cc1ccsc1/C=N\NC(=O)c1cc(C(C)(C)C)[nH]n1	7	-8	-1	0	-39*
CC(C(=O)OCC(=O)Nc1ccc2c(c1)OCO2)N1C(=O)c2ccccc2C1=O (configuration not stated)	5	-6	-1	22	-4
COc1ccc(-c2nc(SCC(=O)Nc3ccccc3)c(-c3ccc(F)cc3)[nH]2)cc1OC	7	-5	2	0	-47*
COc1ccccc1C(=O)NNC(=O)c1ccc(NS(=O)(=O)c2cccs2)cc1	1	-6	1	7	7
CCc1c(C(=O)N2CCCN(C)CC2)csc1C	-2	-7	0	0	-31*

Bioassay records (PubChem BioAssay)
